Where “and” joins values, the source holds several entries; their conditions need not be identical. Identical values can stand only once. Records with an inconclusive call do not appear. More than one record can exist for a structure, and the calls need not agree. Calls of active or inactive are those of the source. Unless noted, calls come from the whole dose curve.
Assays:
[1] = biological target: Gonadotropin-releasing hormone receptor (Homo sapiens) (UniProt P30968); assay: Human gonadotropin-releasing hormone receptor (GnRHR) small molecule agonists, calcium flux assay in GnRHR-HEK293 cells (AID 1920063); note: nearly all actives have a fitted effect of over 35% in size; note: potency is the fitted concentration of half-maximal effect
How it was run: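 Tox21-format agonist screen using human GnRHR-expressing HEK293 cells and a fluorescent calcium dye; kinetic 3-min fluorescence reading after compound addition, 15-point concentration series run in triplicate.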

[2] = biological target: KiSS-1 receptor (Homo sapiens) (UniProt Q969F8); assay: Human kisspeptin (KISS1R) small molecule agonists, calcium flux assay in KISS1R-HEK293 cells (AID 1920064; active = well fitted activation curve with a large enough effect in the repeat runs)
How it was run: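 Intracellular calcium mobilization in KISS1R-HEK293 cells was recorded by fluorescence (Ex/Em 480/540) for 3 min following compound addition to cells pre-loaded 1 h with calcium dye.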

[3] = G protein-coupled receptor (GPCR) small molecule agonists, calcium flux assay: HEK293 wild type cell line counter screen (AID 1920065)
How it was run: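 In this agonist-mode screen, ATP is the positive control and DMSO the vehicle. Cells grow 18 h before a 1 h dye incubation at 37 C; signal is taken at Ex/Em 480/540 over 3 min.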

[4] = p53 small molecule agonists, cell-based qHTS assay with human liver microsomes: qHTS cell viability counter screen (AID 1963579); note: nearly all actives have a fitted effect of over 45% in size; note: potency is the fitted concentration of half-maximal effect
How it was run: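 p53RE-bla cells, 4,000/well, dosed 5 hours after plating, with human liver microsomes (0.5 mg/mL final) plus NADPH (0.5 mg/mL final), 16 hours at 37 C. Viability read as CellTiter-Glo luminescence after 30 min at room temperature.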

[5] = p53 small molecule agonists, cell-based qHTS assay with rat liver microsomes: qHTS cell viability counter screen (AID 1963580); note: nearly all actives have a fitted effect of over 45% in size
How it was run: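 p53RE-bla HCT-116 cells were exposed 16 h at 37 C to compounds with rat liver microsomes (0.5 mg/mL) and NADPH (0.5 mg/mL). Viability was measured in the same wells as ATP content by CellTiter-Glo luminescence.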

[6] = p53 small molecule agonists, cell-based qHTS assay: qHTS cell viability counter screen (AID 1963581); note: nearly all actives have a fitted effect of over 45% in size
How it was run: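 Compounds are pinned onto HCT-116 p53RE-bla cells and left 16 h at 37 C. Following the reporter FRET read, ATP is quantified by CellTiter-Glo luminescence after 30 min at room temperature.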

[7] = biological target: 5-hydroxytryptamine receptor 2A (Homo sapiens) (UniProt P28223); assay: 5-hydroxytryptamine receptor 2A (HTR2A) small molecule antagonists, cell-based qHTS assay (AID 1963586); note: nearly all actives have a fitted effect of over 45% in size; note: potency is the fitted concentration of half-maximal effect
How it was run: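 Antagonist-mode intracellular calcium assay: DOI (4 nM) added after 5 min compound pre-incubation at room temperature to dye-loaded HTR2A-CHO cells. Fluorescence followed for 3 min, sampled every second.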

[8] = biological target: 5-hydroxytryptamine receptor 2A (Homo sapiens) (UniProt P28223); assay: 5-hydroxytryptamine receptor 2A (HTR2A) small molecule agonists, cell-based qHTS assay (AID 1963587); note: nearly all actives have a fitted effect of over 30% in size; note: potency is the fitted concentration of half-maximal effect
How it was run: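 CHO cells stably expressing human HTR2A, plated 18 h, loaded with calcium dye 1 h at 37 C. Agonist mode: compounds added and intracellular calcium fluorescence recorded kinetically for 2 min at 1 sec intervals.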

[9] = biological target: Muscarinic acetylcholine receptor M1 (Homo sapiens) (UniProt P11229); assay: Cholinergic receptor muscarinic 1 (CHRM1) small molecule antagonists, cell-based qHTS assay (AID 1963588); note: nearly all actives have a fitted effect of over 40% in size; note: potency is the fitted concentration of half-maximal effect
How it was run: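 CHRM1-CHO calcium-flux assay, antagonist mode. Cells were seeded 18 h, dye-loaded 1 h at 37 C and given compound for 5 min at RT, then acetylcholine was added at 50nM. FDSS fluorescence was read 3 min; 15 concentrations, three runs.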

[10] = biological target: Muscarinic acetylcholine receptor M1 (Homo sapiens) (UniProt P11229); assay: Cholinergic receptor muscarinic 1 (CHRM1) small molecule agonists, cell-based qHTS assay (AID 1963589); note: nearly all actives have a fitted effect of over 35% in size
How it was run: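 Stable CHRM1-CHO cells (human receptor) were incubated 18 h, dye-loaded for 1 h at 37 C and exposed to test compounds for agonist activity, with calcium-dependent fluorescence followed kinetically.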

[11] = cAMP Responsive Elements (CRE) small molecule agonists, cell-based qHTS assay (AID 1963590)
How it was run: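 FRET-based beta-lactamase readout (LiveBLAzer B/G, 2 h RT) quantified CRE activation in HEK 293T CRE-bla cells after 3 h treatment with DMSO-dissolved compounds.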

[12] = biological target: Beta-2 adrenergic receptor (Homo sapiens) (UniProt P07550); assay: Adrenergic beta2 receptor (ADRB2) small molecule antagonists, cell-based qHTS assay (AID 1963592); note: series mostly up to about 92 µM; nearly all actives have a fitted effect of over 50% in size
How it was run: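 Cells (CHO, stable ADRB2 overexpression) incubated 18-20hr at 37C; compounds added from DMSO; agonist mix (1nM isoproterenol, 100uM IBMX, 25uM Ro-20-1724) added; 0.5hr RT; d2-cAMP and anti-cAMP-cryptate added; 1hr RT; 665/615 nm read.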

[13] = biological target: Beta-2 adrenergic receptor (Homo sapiens) (UniProt P07550); assay: Adrenergic beta2 receptor (ADRB2) small molecule agonists, cell-based qHTS assay (AID 1963593);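 note: CHO cells stably overexpressing human ADRB2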
How it was run: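 CHO cells stably over-expressing ADRB2 were plated overnight at 37C, then dosed with compounds plus a stimulation mix containing 100uM IBMX and 25uM Ro-20-1724 for 0.5hr at room temperature. cAMP was measured by HTRF competition, 1hr.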

[14] = biological target: D(2) dopamine receptor (Homo sapiens) (UniProt P14416); assay: Dopamine D2 receptor (DRD2) small molecule agonists, cell-based qHTS assay (AID 1963594); note: nearly all actives have a fitted effect of over 35% in size
How it was run: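 HEK293 cells stably expressing human DRD2, pre-treated with PDE inhibitor Ro20-1724 (0.1 mM final) and compound 10 min at room temperature, then stimulated with NKH477 (200nM […]) for 30 min. cAMP read by HTRF (665/620 nm).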

[15] = biological target: D(2) dopamine receptor (Homo sapiens) (UniProt P14416); assay: Dopamine D2 receptor (DRD2) small molecule antagonists, cell-based qHTS assay (AID 1963595; active = well fitted inhibition curve with a large enough effect in the signal ratio in the repeat runs, with a control signal flat; the % refers to the signal ratio)
How it was run: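 Stable D2 receptor HEK293 line, 24 h after seeding. Compound preincubated 10 min, then quinpirole (12 nM) with forskolin analogue NKH477 (200 nM), 30 min, room temperature. Detection by time-resolved FRET of cAMP.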

[16] = p53 small molecule agonists, cell-based qHTS assay with human liver microsomes (AID 1963577); note: potency is the fitted concentration of half-maximal effect
How it was run: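 p53RE-bla cells, 4,000/well, compound added after 5 h, with human liver microsomes 0.5 mg/mL and NADPH 0.5 mg/mL final; 16 h at 37 C, then LiveBLAzer 2 h RT, fluorescence.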

[17] = p53 small molecule agonists, cell-based qHTS assay with rat liver microsomes (AID 1963578)
How it was run: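 p53RE-bla cells, 4,000/well, pre-incubated 5 h, then given compounds plus rat liver microsomes (0.5 mg/mL final) and NADPH (0.5 mg/mL final). Incubation 16 h at 37 C; beta-lactamase reporter read by LiveBLAzer fluorescence after 2 h at room temperature.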

[18] = cAMP Responsive Elements (CRE) small molecule antagonists, cell-based qHTS assay (AID 1963591; active = well fitted inhibition curve with a large enough effect in the signal ratio in the repeat runs, not every such curve was filed as active; the % refers to the signal ratio)
How it was run: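 qHTS in CRE-bla HEK 293T cells: compound in DMSO, then 0.25 uM NKH477 (final), 3 h at 37 °C/5% CO2; beta-lactamase FRET read-out after 2 h substrate incubation.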

[19] = p53 small molecule agonists, cell-based qHTS assay (AID 1963582; active = well fitted activation curve with a large enough effect in the signal ratio in the repeat runs, not every such curve was filed as active; the % refers to the signal ratio)
How it was run: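 Agonist activity was scored from beta-lactamase FRET fluorescence in p53RE-bla cells treated 16 h at 37 C with compounds in DMSO, substrate incubation being 2 h at room temperature.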
% is set by controls: 0 for no effect and ±100 for the full control effect.

Chain of 5-hydroxytryptamine receptor 2A (Homo sapiens) (P28223 whole entry, looked up): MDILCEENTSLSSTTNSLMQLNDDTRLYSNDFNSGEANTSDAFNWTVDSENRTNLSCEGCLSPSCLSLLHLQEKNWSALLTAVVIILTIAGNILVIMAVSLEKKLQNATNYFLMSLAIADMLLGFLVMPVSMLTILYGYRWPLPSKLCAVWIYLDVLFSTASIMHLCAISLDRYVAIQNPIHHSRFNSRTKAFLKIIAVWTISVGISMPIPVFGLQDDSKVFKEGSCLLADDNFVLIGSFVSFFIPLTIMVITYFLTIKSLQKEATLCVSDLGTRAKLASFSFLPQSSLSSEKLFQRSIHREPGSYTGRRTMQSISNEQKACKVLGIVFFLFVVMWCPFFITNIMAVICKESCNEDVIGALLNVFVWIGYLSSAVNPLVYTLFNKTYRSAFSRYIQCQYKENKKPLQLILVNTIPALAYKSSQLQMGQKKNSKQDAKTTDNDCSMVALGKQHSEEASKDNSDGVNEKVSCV
Chain of Gonadotropin-releasing hormone receptor (Homo sapiens) (P30968 whole entry, looked up): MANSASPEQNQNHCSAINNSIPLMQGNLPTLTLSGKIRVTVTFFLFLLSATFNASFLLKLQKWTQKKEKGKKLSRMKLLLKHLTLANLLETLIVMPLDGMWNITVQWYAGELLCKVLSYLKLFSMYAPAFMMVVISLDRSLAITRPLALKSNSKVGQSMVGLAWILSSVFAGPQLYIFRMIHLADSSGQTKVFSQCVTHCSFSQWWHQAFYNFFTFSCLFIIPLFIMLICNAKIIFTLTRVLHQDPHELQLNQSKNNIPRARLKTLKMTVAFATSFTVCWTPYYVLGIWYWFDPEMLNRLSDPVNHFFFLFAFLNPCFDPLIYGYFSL
Chain of Muscarinic acetylcholine receptor M1 (Homo sapiens) (P11229 whole entry, looked up): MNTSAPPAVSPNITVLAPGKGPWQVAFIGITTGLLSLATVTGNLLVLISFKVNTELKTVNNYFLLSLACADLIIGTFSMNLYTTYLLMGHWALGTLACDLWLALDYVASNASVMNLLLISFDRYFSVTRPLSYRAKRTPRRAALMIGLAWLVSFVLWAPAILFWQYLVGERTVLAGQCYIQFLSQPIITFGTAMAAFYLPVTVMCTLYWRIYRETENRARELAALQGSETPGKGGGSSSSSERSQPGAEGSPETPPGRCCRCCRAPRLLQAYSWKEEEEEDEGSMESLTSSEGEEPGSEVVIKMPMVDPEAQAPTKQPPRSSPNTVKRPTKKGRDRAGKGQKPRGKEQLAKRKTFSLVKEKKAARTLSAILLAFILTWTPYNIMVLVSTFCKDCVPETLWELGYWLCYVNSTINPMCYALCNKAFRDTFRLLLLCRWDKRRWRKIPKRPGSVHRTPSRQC
Chain of D(2) dopamine receptor (Homo sapiens) (P14416 whole entry, looked up): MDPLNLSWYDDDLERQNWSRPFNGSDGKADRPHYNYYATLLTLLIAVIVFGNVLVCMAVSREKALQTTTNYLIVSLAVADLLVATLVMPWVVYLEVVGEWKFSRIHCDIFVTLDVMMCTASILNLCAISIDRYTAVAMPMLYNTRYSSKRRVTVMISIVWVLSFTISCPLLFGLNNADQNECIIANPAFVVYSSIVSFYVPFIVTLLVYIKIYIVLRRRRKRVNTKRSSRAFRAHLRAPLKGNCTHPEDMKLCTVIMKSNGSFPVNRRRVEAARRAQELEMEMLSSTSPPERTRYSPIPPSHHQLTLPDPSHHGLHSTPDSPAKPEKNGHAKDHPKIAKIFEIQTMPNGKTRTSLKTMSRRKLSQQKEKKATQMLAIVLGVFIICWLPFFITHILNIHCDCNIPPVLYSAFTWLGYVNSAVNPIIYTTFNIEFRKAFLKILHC
Chain of Beta-2 adrenergic receptor (Homo sapiens) (P07550 whole entry, looked up): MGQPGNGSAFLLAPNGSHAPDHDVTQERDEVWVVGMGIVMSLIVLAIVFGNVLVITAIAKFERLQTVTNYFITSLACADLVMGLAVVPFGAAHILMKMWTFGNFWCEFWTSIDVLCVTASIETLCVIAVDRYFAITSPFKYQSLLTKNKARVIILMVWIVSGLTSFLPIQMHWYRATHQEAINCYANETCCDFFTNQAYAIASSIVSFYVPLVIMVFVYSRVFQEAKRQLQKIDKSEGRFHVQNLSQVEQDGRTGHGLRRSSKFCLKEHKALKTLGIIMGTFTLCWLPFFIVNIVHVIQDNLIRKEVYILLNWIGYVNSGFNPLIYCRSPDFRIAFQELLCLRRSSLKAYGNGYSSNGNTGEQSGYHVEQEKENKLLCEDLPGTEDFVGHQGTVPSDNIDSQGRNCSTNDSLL
Chain of KiSS-1 receptor (Homo sapiens) (Q969F8 whole entry, looked up): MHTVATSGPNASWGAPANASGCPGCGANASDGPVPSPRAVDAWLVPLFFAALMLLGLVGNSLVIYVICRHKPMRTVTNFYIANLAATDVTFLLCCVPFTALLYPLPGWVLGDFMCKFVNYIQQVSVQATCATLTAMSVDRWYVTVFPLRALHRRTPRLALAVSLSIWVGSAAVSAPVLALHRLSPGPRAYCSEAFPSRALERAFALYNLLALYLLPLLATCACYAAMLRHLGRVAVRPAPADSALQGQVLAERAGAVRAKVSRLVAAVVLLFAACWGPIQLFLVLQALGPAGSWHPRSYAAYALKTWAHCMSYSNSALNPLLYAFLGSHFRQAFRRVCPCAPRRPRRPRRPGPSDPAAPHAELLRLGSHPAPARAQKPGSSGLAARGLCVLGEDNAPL

CN(C)C1CSSSC1
inactive: Potency [1] | Potency [2] | Potency [3] | Potency [4] | Potency [5] | Potency [6] | Potency [7] | Potency [8] | Potency [9] | Potency [10] | Potency [11] | Potency [12] | Potency [13] | Potency [14] | Potency [15]

O=[N+]([O-])C(Br)(CO)CO
inactive: Potency [1] | Potency [2] | Potency [3] | Potency [4] | Potency [6] | Potency [7] | Potency [9] | Potency [11] | Potency [12]

CC(C)(c1cc(Cl)c(O)c(Cl)c1)c1cc(Cl)c(O)c(Cl)c1
inactive: Potency [2] | Potency [3] | Potency [16] | Potency [17] | Potency [5] | Potency [6] | Potency [10] | Potency [18] | Potency [12] | Potency [14] | Potency [15]
active: Potency [1] 38.9 µM | Potency [4] 40.8 µM | Potency [8] 55 µM and 24.5 µM
inactive and 13.3 µM (active): Potency [7]
33.4 µM (active) and inactive: Potency [9]

CN(C)C(=S)[S-].CN(C)C(=S)[S-].[Cu+2]
inactive: activity change [1] 5.57% [at 11.8 µM, stronger effect = higher value] | activation [2] 0.935% [at 15.8 µM] | activation [3] 0.103% [at 11.8 µM] | activity change, negative = cytotoxicity [4] -25.4% [at 13.5 µM] | activity, negative = inhibition [7] 13.6% [at 12.7 µM] | activation [8] 16.6% [at 15.9 µM] | activation [10] 0.767% [at 15.8 µM] | activity change, negative = inhibition [12] 0.898% [at 19 µM] | activation [14] 0.949% [at 19 µM] | activity change, negative = inhibition [15] 2.62% [at 18.9 µM]

c1coc(-c2nc3ccccc3[nH]2)c1
inactive: Potency [1] | Potency [2] | Potency [3] | Potency [16] | Potency [4] | Potency [5] | Potency [6] | Potency [19] | Potency [7] | Potency [8] | Potency [9] | Potency [10] | Potency [11] | Potency [18] | Potency [12] | Potency [13] | Potency [15]

CCN(CC)c1nc(C)cc(OP(=S)(OC)OC)n1
inactive: Potency [1] | Potency [2] | Potency [3] | Potency [4] | Potency [5] | Potency [6] | Potency [19] | Potency [8] | Potency [9] | Potency [10] | Potency [11] | Potency [18] | Potency [12] | Potency [14] | Potency [15]

CC(C)(C)C(O)C(Oc1ccc(-c2ccccc2)cc1)n1cncn1 (stereo unspecified)
inactive: Potency [1] | Potency [2] | Potency [3] | Potency [16] | Potency [17] | Potency [4] | Potency [6] | Potency [19] | Potency [9] | Potency [10] | Potency [11] | Potency [18] | Potency [12] | Potency [14] | Potency [15]

Nc1ccc(Cl)cc1C(=O)c1ccccc1
inactive: Potency [1] | Potency [2] | Potency [3] | Potency [17] | Potency [9] | Potency [10] | Potency [12] | Potency [14] | Potency [15]

CC(C)(C)c1cc(O)ccc1O
inactive: Potency [1] | Potency [2] | Potency [3] | Potency [17] | Potency [4] | Potency [5] | Potency [19] | Potency [7] | Potency [8] | Potency [9] | Potency [10] | Potency [11] | Potency [18] | Potency [12] | Potency [15]

CC(=O)[O-].CC(=O)[O-].[Co+2]
inactive: Potency [1] | Potency [2] | Potency [3] | Potency [4] | Potency [5] | Potency [6] | Potency [7] | Potency [8] | Potency [9] | Potency [10] | Potency [11] | Potency [18] | Potency [12] | Potency [13] | Potency [15]

N=C(N)[Se]
inactive: Potency [1] | Potency [2] | Potency [3] | Potency [16] | Potency [4] | Potency [5] | Potency [6] | Potency [7] | Potency [9] | Potency [10] | Potency [11] | Potency [18] | Potency [12] | Potency [13] | Potency [14] | Potency [15]

ClCCCCCCCl
inactive: Potency [1] | Potency [2] | Potency [3] | Potency [4] | Potency [5] | Potency [6] | Potency [7] | Potency [8] | Potency [9] | Potency [10] | Potency [11] | Potency [18] | Potency [12] | Potency [13] | Potency [14] | Potency [15]

CCOP(=S)(OCC)Oc1ncn(-c2ccccc2)n1
active: Potency [16] 2.89 µM
inactive: Potency [1] | Potency [2] | Potency [3] | Potency [4] | Potency [5] | Potency [6] | Potency [19] | Potency [7] | Potency [8] | Potency [10] | Potency [12] | Potency [14] | Potency [15]

O.O.O.O.O.O.O.O=S(=O)([O-])[O-].[Co+2]
inactive: Potency [1] | Potency [2] | Potency [3] | Potency [4] | Potency [6] | Potency [9] | Potency [10] | Potency [11] | Potency [18] | Potency [12] | Potency [14] | Potency [15]

C#C[C@]1(O)CC[C@H]2[C@@H]3CCC4=CC(=O)CCC4=C3C=C[C@@]21CC
inactive: Potency [1] | Potency [2] | Potency [3] | Potency [4] | Potency [8] | Potency [9] | Potency [10] | Potency [15]

CN1CC[C@]23c4c5ccc(O)c4O[C@H]2[C@@H](O)C=C[C@H]3[C@H]1C5
inactive: Potency [1] | Potency [2] | Potency [3] | Potency [7] | Potency [8] | Potency [10] | Potency [11] | Potency [18] | Potency [12] | Potency [13] | Potency [14] | Potency [15]

O=S(=O)(NS(=O)(=O)C(F)(F)F)C(F)(F)F
inactive: Potency [1] | Potency [2] | Potency [3] | Potency [4] | Potency [6] | Potency [7] | Potency [8] | Potency [9] | Potency [12] | Potency [13] | Potency [14] | Potency [15]
